Laboratory results from PubChem BioAssay (EPA / NIEHS).
Inconclusive results are not listed. The source made the active and inactive calls. How the source made its calls, unless noted: active means hit-call score of the fitted dose curve at least 0.9, where 1 is the maximum; inconclusive means response in the unintended direction; inactive means score below 0.9.

Legend:
[1] = biological target: human Phosphodiesterase 10 (PDE10), PDE10A (gene 10846) (UniProt Q9Y233); assay: NVS_ENZ_hPDE10: NovaScreen (NVS) Enzymatic Assay for human Phosphodiesterase 10 (PDE10) (AID 2283195)
Method in brief: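 PDE10A, cell-free; 1 h incubation; fluorescence intensity + electrophoretic mobility shift separating substrate/product; DMSO = baseline; 25 uM duplicate primary, CRC up to 50 uM.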

[2] = biological target: Bile acid receptor (Homo sapiens) (UniProt Q96RI1); assay: OT_FXR_FXRSRC1_1440: Odyssey Thera (OT) 24-hour HEK293T Protein-Complementation Assay for Farnesoid X receptor/SRC-1 Co-activator (AID 2283384)
Method in brief: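 HEK293T cells, 24 h after chemical dosing. FXR–SRC-1 coactivator interaction read as fluorescence from protein-fragment complementation of a split reporter. Gain of signal fitted against DMSO baseline.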

[3] = tested on: Sodium/Iodide Symporter (NIS), SLC5A5 (gene 6528); assay: CPHEA_Stoker_NIS_Inhibition_RAIU: CPHEA's Radioactive Iodide Uptake (RAIU) Assay for Sodium/Iodide Symporter (NIS) Inhibition, Stoker and Laws Labs (AID 2283841)
Method in brief: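 Iodide uptake through human NIS is measured in an engineered HEK293T line. Cells take up 125I (329pM final) for 2 hours at room temperature alongside chemicals at 0.001–100uM. Retained radioactivity is counted, and the signal is expressed against DMSO controls.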

[4] = tested on: SERPINA7 (gene 6906); assay: CCTE_GLTED_hTBG: CCTE's human Thyroxine-binding Globulin (TBG) Inhibition Assay, Great Lakes Toxicology and Ecology Division (GLTED) Lab (AID 2284343);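 further: active chemicals lower fluorescence versus DMSO baseline by displacing probe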
Method in brief: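 Human TBG incubated 2 h with test chemical; displacement of ANSA probe read by fluorescence, 380 nm excitation/475 nm emission. Loss of signal relative to DMSO.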

[5] = tested on: TTR (gene 7276); assay: CCTE_GLTED_hTTR_0.125uM: CCTE's human Transthyretin (hTTR) Inhibition Assay, with 0.125uM TTR, Great Lakes Toxicology and Ecology Division (GLTED) Lab (AID 2284431; active means hit-call score of the fitted dose curve at least 0.9, where 1 is the maximum; inactive means score below 0.9;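 further: hits lower the fluorescence signal relative to DMSO baseline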)
Method in brief: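 Probe-displacement format: chemicals competing for the T4 site release ANSA from 0.125uM TTR during a 2 h incubation, measured by fluorescence at 380 excitation and 475 emission.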

[6] = CCTE_Deisenroth_AIME_384WELL_CTox_Active: Cytotoxicity Assessment (CTOX) in CCTE's 384-well Estrogen Receptor Transactivation Assay with AIME metabolic competence (metabolism positive), Deisenroth Lab (AID 2284037);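 further: chemicals first conditioned 2 h by alginate-bound induced rat liver S9 before cells; activity means signal loss indicating cell death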
Method in brief: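 Cytotoxicity in VM7Luc4E2 breast cells, 24 hour, measured as protease-substrate fluorescence loss, after 2-hour metabolic conditioning with induced rat hepatic S9 in alginate microspheres. Concentrations 0.002 - 200 uM, 10 points, bidirectional fitting.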

[7] = CCTE_Deisenroth_AIME_384WELL_CTox_Inactive: Cytotoxicity Assessment (CTOX) in CCTE's 384-well Estrogen Receptor Transactivation Assay without AIME metabolic competence (metabolism negative), Deisenroth Lab (AID 2284039);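 further: cell viability via live-cell protease substrate cleaved to fluorescent probe; cells exposed 24 h to medium preincubated 2 h with alginate-water beads without S9; loss of fluorescence signal means loss of viability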
Method in brief: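 Metabolism-negative arm: chemicals (10-point, 0.002 - 200 uM) preincubated 2 h with alginate-water lids, medium moved onto VM7Luc4E2 cells for 24 h. Fluorescent live-cell protease readout; bidirectional curve fit.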

[8] = UKN5_HCS_SBAD2_cell_viability: Viability Assessment in the University of Konstanz (UKN) Leist Lab Neurite Outgrowth Assay in human iPSC-derived immature Dorsal Root Ganglia Neurons (UKN5) (AID 2284056; active means hit-call score of the fitted dose curve at least 0.9, where 1 is the maximum; inactive means score below 0.9)
Method in brief: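 iPSC-derived immature peripheral neurons (SBAD2) seeded on Matrigel with CHIR99021, SU5402 and DAPT, dosed 1 h later for 24 h. Viability from Hoechst H-33342 and calcein-AM live staining, high-content imaging; bidirectional fit versus DMSO.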

[9] = UKN5_HCS_SBAD2_neurite_outgrowth: University of Konstanz (UKN) Leist Lab Neurite Outgrowth Assay in human iPSC-derived immature Dorsal Root Ganglia Neurons (UKN5) (AID 2284070; active means hit-call score of the fitted dose curve at least 0.9, where 1 is the maximum; inactive means score below 0.9); conditions: actives raise or lower the signal
Method in brief: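 SBAD2 iPSC-derived immature peripheral neurons on Matrigel, 100.000 cells/cm2, medium with CHIR99021 (1.5 uM), SU5402 (5 uM), DAPT (5 uM); compound added 1 h post-seeding for 24 h. Calcein-AM neurite area by high-content imaging; Hoechst H-33342 viability; bidirectional fit vs DMSO.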

[10] = UKN2_HCS_IMR90_neural_migration: University of Konstanz (UKN) Leist Lab Neural Crest Cell Migration Assay in human induced IMR90 Pluripotent Stem Cells (UKN2) (AID 2284204; active means hit-call score of the fitted dose curve at least 0.9, where 1 is the maximum; inactive means score below 0.9); conditions: actives raise or lower the signal
Method in brief: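 Migration of human IMR90-derived neural crest cells into a stopper-defined gap is imaged after 24 h chemical treatment. Activity is fitted bidirectionally relative to DMSO.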

[11] = UKN4_HCS_LUHMES_neurite_outgrowth: University of Konstanz (UKN) Leist Lab Neurite Outgrowth Assay in human LUHMES cells (UKN4) (AID 2284206; active means hit-call score of the fitted dose curve at least 0.9, where 1 is the maximum; inactive means score below 0.9); conditions: actives raise or lower the signal
Method in brief: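 Human LUHMES neuronal precursors, differentiated 2 days then replated without cAMP and GDNF, exposed to compounds for 24 h. Neurite area imaged by high-content microscopy after calcein-AM live staining; Hoechst H-33342 for viability; bidirectional fit versus DMSO.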

[12] = UKN4_HCS_LUHMES_cell_viability: Viability Assessment in the University of Konstanz (UKN) Leist Lab Neurite Outgrowth Assay in human LUHMES cells (UKN4) (AID 2284232; active means hit-call score of the fitted dose curve at least 0.9, where 1 is the maximum; inactive means score below 0.9)
Method in brief: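 LUHMES precursors differentiated 2 days, replated at 30000 cells/well without cAMP/GDNF, then compound-treated 24 h. Viability from Hoechst H-33342 and calcein-AM live staining (30 min) by high-content fluorescence imaging; bidirectional fit versus DMSO.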

[13] = UKN2_HCS_IMR90_cell_viability: Viability Assessment in the University of Konstanz (UKN) Leist Lab Neural Crest Cell Migration Assay in human induced IMR90 Pluripotent Stem Cells (UKN2) (AID 2284233; active means hit-call score of the fitted dose curve at least 0.9, where 1 is the maximum; inactive means score below 0.9;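 further: viability of neural crest cells differentiated from IMR90 iPSC measured by calcein-AM fluorescence imaging; cells exposed to compound for 24 h after a 24 h migration phase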)
Method in brief: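 Human IMR90-derived neural crest cells were allowed to migrate for 24 h into a cell-free zone, then exposed to test chemicals for 24 h. Calcein-AM and Hoechst staining with high-content imaging gave viability, analysed against DMSO baseline.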

Measured: AC50

Sequence of Bile acid receptor (Homo sapiens) (Q96RI1 whole entry, looked up, the tested form may be a part): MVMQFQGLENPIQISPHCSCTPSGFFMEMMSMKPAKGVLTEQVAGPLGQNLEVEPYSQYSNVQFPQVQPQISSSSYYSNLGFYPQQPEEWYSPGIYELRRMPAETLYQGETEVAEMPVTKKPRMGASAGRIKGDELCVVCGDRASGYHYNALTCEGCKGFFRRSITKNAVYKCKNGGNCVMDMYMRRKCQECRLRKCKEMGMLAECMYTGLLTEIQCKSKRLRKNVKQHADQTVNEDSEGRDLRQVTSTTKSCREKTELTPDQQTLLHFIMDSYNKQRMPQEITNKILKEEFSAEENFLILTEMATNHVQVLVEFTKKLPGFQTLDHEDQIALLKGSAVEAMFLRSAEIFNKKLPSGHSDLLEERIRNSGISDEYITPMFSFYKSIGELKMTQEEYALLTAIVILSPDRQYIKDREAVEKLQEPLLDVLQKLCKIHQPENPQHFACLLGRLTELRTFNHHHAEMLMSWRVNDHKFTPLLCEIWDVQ
Sequence of human Phosphodiesterase 10 (PDE10), PDE10A (gene 10846) (Q9Y233 whole entry, looked up): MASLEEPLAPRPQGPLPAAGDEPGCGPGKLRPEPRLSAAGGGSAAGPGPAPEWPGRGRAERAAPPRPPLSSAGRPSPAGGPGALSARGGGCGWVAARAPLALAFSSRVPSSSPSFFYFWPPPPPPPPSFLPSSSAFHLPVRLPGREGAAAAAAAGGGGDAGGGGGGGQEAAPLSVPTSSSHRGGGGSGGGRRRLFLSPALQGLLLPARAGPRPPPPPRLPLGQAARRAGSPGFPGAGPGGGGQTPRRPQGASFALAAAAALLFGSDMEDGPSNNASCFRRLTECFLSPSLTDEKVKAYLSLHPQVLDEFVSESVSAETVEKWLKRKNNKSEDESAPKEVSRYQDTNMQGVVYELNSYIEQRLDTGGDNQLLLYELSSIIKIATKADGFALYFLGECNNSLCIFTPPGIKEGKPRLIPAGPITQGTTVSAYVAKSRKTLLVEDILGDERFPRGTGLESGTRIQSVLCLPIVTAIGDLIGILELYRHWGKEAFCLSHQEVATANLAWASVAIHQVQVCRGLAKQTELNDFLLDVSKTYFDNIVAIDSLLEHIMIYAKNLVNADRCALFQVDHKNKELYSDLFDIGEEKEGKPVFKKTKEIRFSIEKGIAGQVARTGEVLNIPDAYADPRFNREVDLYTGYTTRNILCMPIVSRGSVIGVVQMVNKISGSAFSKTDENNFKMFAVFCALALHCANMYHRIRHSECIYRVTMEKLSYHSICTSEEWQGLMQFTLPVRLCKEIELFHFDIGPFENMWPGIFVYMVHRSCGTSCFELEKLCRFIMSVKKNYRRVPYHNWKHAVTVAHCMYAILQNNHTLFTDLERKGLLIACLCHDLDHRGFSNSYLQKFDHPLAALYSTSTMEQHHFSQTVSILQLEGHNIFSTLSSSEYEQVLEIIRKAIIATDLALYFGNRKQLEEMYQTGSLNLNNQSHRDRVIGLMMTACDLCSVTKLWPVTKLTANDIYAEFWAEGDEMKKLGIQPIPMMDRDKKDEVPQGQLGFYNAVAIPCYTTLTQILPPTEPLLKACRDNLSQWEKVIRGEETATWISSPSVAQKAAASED

C[N+](C)(C)CC(=O)[O-]
inactive: [1]

CCCCCC[C@@H](O)C/C=C\CCCCCCCC(=O)O
inactive: [2] | [3]
active: [4] 41.4 µM | [5] 10.8 µM

Oc1cccc2ccccc12
active: [11] 26.3 µM | [4] 4.58 µM | [5] 3.07 µM
not listed: [1] | [3]
inactive: all other assays above
